In the library only some 3.5% were active in any assay of this set; here they are far more common.
FBW7 act: human FBW7 E3 ligase activation, primary screen; Q969H0; AlphaScreen FBW7–phospho-cyclin E peptide binding, activator screen; normalized activity (activation), % at 26.1 µM; 650,000 tested, 0.13% active; in the data active = normalized activity above about 1.9%;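 also: purified mutant Fbw7 with reduced substrate affinity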
MITF inh: inhibitors of human MITF; 650,000 tested, 0.91% active; O75030; inhibition, % at 2.6 µM; AlphaScreen MITF homodimerization, bead proximity signal; in the data active = inhibition above about 50%
Target sequence (O75030 whole entry, looked up): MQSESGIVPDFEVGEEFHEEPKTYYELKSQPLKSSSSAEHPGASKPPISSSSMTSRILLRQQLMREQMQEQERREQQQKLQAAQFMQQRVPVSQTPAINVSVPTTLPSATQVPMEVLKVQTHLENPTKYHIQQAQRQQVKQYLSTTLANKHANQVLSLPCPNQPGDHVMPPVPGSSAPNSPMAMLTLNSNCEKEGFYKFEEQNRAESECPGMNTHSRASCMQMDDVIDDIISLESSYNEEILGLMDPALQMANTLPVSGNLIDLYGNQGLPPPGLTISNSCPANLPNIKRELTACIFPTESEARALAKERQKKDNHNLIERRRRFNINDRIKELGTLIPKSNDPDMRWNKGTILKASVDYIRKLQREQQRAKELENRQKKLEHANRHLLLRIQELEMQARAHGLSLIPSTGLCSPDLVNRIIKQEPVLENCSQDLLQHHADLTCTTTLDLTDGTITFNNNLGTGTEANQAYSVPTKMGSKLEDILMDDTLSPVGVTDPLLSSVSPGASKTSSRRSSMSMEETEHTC
GPR151 ag: human GPR151 activation; AID 1508602; 650,000 tested, 1% active; activation, % at 11.2 µM; PathHunter beta-arrestin GPR151 cells, luminescence; in the data active = activation above about 4.9%
TEAD-YAP inh: TEAD-YAP interaction inhibition; HEK-TIYL cells, TEAD-Gal4/YAP UAS-luciferase luminescence; inhibition, % at 9.12 µM; 640,000 tested, 1.4% active; AID 1259422; in the data active = inhibition above about 32%
MITF confirm: human MITF inhibition, confirmation | shares compounds with MITF inh | AlphaScreen MITF homodimerization, biotin/His-MITF beads | inhibition, % at 2.6 µM | 4,700 tested, 16% active | AID 1259372;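 active = inhibition above a cutoff derived from the DMSO control wells, cut at about 28% in these data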;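 also: inhibitors lower the bead chemiluminescence by keeping MITF from dimerizing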
AlphaScreen DR: AlphaScreen optical interference, dose response counter-screen; shares compounds with MITF inh; AlphaScreen optical interference counterscreen, cell-free; IC50, µM; 480 tested, 6% active; call rule not given here
AlphaScreen intf2: counter-screen: compounds optically interfering with AlphaScreen. shares compounds with MITF inh. LysRS AlphaScreen counterscreen, signal interference, triplicate. inhibition, % at 2.6 µM. 4,700 tested, 7.6% active. AID 1259376;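 active = inhibition above a cutoff derived from the DMSO control wells, cut at about 30% in these data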
Large screens that a line does not name were inactive (follow-up assays come after a bar, where shown).

COc1ccccc1-c1cc(C(F)(F)F)n2ncc(C(=O)O)c2n1	none
COc1ccc(OC)c(S(=O)(=O)Oc2c(C)cccc2C)c1	none
COC(=O)C1=C(C)N(c2ccc(C)cc2)/C(=C/c2sccc2C)C1=O	none
O=C(CCN1CCN(C/C=C/c2ccccc2)CC1)Nc1ccc(F)c(F)c1	none
CS(=O)(=O)c1nc(-c2ccccc2)[nH]c1S(=O)(=O)c1ccccc1	none
Cc1ccc(NC(=O)CCCCCC2NC(=O)NC2C)cc1 (stereo unspecified)	MITF inh 99
CCCOC(=O)c1ccc(NC(=O)CSc2ccccc2)cc1	none
O=C(NCCCN1CCN(c2ccccc2)CC1)c1ccccc1	none
Cc1cc(OCCN2CCN(Cc3ccccc3)CC2)ccc1[N+](=O)[O-]	MITF inh 82 | MITF confirm inactive | AlphaScreen intf2 inactive
COc1ccc(C)cc1NC(=O)CNCCN1CCOCC1	MITF inh 87 | MITF confirm inactive | AlphaScreen intf2 inactive
CC1(C)CC2(CC(C)(c3csc(Nc4ccccc4Cl)n3)OC2=O)C(=O)O1 (stereo unspecified)	none
Cc1ccc2c(c1)C(C)CC(C)(C)N2C(=O)CSc1ncccn1 (stereo unspecified)	none
COc1ccc(-c2cc3ccccc3n2CC(O)CNCCO)cc1 (stereo unspecified)	MITF inh 53.0 | MITF confirm inactive | AlphaScreen intf2 inactive
CN(C)CCN(C)Cc1cccc2ccccc12	MITF inh 60 | MITF confirm inactive | AlphaScreen intf2 inactive
O=[N+]([O-])c1ccccc1C1=Nc2ccccc2C(c2ccccc2)(c2ccccc2)O1	none
Cn1c(=O)cc(NCc2ccccc2)n(Cc2ccc(F)cc2F)c1=O	none
Cc1cc(C(=O)CSc2nnc3ccccn23)c(C)n1-c1ccc(Br)cc1	none
COc1ccc2c(c1)C[C@H](C(=O)Nc1ccc(-c3cn[nH]c3)cc1OC1CCN(C)CC1)NC2	none
Cn1c(-c2ccc(Br)cc2)cnc1NCc1ccc(C#N)cc1	none
CC1CCN(CC(=O)Nc2ccc(N3CCCC3)cc2)CC1	MITF inh 55 | MITF confirm inactive | AlphaScreen intf2 inactive
CC1CCN(C2CCN(Cc3ccc([N+](=O)[O-])cc3)CC2)CC1	MITF inh 60 | MITF confirm inactive | AlphaScreen intf2 inactive
COc1ccccc1OCCCOc1ccc(C)cc1OC	none
Cc1nc2c(C(=O)NCc3cccnc3)cnn2c(C)c1Cc1cccc(Cl)c1	none
COc1ccc(OC)c(CN2CCC(C(=O)NCC3CCCO3)CC2)c1 (stereo unspecified)	MITF inh 54 | MITF confirm inactive | AlphaScreen intf2 inactive
O=C(CSc1ccsc1[N+](=O)[O-])N1CCN(Cc2ccc3c(c2)OCO3)CC1	none
COc1cccc(-c2cc(C(=O)N/N=C/c3ccccc3O)[nH]n2)c1	none
CC(=O)NC(CC(=O)Nc1nnc(SCc2ccc(F)cc2)s1)c1ccccc1 (stereo unspecified)	none
Cc1ccc2c(c1)N(CC(=O)OC(CC(C)C)C(=O)NC1CCCC1)C(=O)CO2 (stereo unspecified)	MITF inh 54 | MITF confirm inactive | AlphaScreen intf2 inactive
CN1CCCN(Cc2ccc([N+](=O)[O-])s2)CC1	MITF inh 51.9 | MITF confirm inactive | AlphaScreen intf2 inactive
Fc1ccccc1OCCN1CCOCC1	none
O=C(c1cnn2c1NC(c1cccs1)CC2C(F)(F)F)N1CCN(C(c2ccccc2)c2ccccc2)CC1 (stereo unspecified)	none
COc1cc2c(c(OC)c1OC)C(c1cccc(O)c1)CC(=O)N2 (stereo unspecified)	none
Cc1ccc(Cc2c(C)nc3c(C(=O)NCc4cccnc4)cnn3c2C)cc1	TEAD-YAP inh 49
CN(CCc1ccccn1)Cc1ccc(F)cc1	MITF inh 77.9 | MITF confirm 32.9 | AlphaScreen DR inactive | AlphaScreen intf2 inactive
CCOC(=O)c1sc(NC(=O)c2cc(Cl)ccc2[N+](=O)[O-])nc1-c1ccccc1	none
CCn1c2ccccc2c2cc(CN3CCN(Cc4cc(OC)c(OC)c(OC)c4)CC3)ccc21	MITF inh 61 | MITF confirm inactive | AlphaScreen intf2 inactive
O=[N+]([O-])c1ccc(CN2CCC(N3CCN(c4ccccc4)CC3)CC2)cc1	MITF inh 78 | MITF confirm inactive | AlphaScreen intf2 inactive
Clc1ccc2nc(-c3ccc(Br)cc3)cn2c1	none
N#C/C(=C\c1nn(-c2ccccc2)c(N)c1C#N)c1ccco1	MITF inh 58.7 | MITF confirm 82.8 | AlphaScreen DR inactive | AlphaScreen intf2 inactive
COc1ccccc1NC(=O)N1CCCC1C(=O)NCc1ccccc1Cl (stereo unspecified)	MITF inh 73 | MITF confirm inactive | AlphaScreen intf2 inactive
CC(Oc1ccccc1Br)C(=O)N/N=C/c1cccnc1 (stereo unspecified)	none
CN(CCc1ccccn1)C(=O)c1ccc(F)cc1	MITF inh 77 | MITF confirm inactive | AlphaScreen intf2 inactive
CCN1CCN(CC(=O)N(C)c2ccccc2)CC1	MITF inh 67 | MITF confirm inactive | AlphaScreen intf2 inactive
O=C(c1cccc(F)c1)N1CCN(CC2CC3C=CC2C3)CC1 (stereo unspecified)	MITF inh 58 | MITF confirm inactive | AlphaScreen intf2 inactive
COc1ccccc1NC(C)C(=O)N/N=C/c1cc([N+](=O)[O-])ccc1O (stereo unspecified)	none
COc1ccc(CN2CCN(Cc3ccc(Cl)cc3)CC2)c2ccccc12	MITF inh 83 | MITF confirm inactive | AlphaScreen intf2 inactive
CC(C)CC(=O)N1CCN(C2CCC(C)CC2)CC1 (stereo unspecified)	MITF inh 58.5 | MITF confirm inactive | AlphaScreen intf2 inactive
C[C@H]1C(=O)N2CCN(C(=O)NC3CCCCC3)C[C@@H]2C(=O)N1C	MITF inh 78 | MITF confirm 74 | AlphaScreen DR inactive | AlphaScreen intf2 inactive
O=[N+]([O-])c1ccc(N2CCN(Cc3cccnc3)CC2)cc1	MITF inh 59 | MITF confirm inactive | AlphaScreen intf2 inactive
COC(=O)C(C)NC(=O)C(Cc1ccccc1)NC(C)=O (stereo unspecified)	none
O=C1c2ccccc2C(=O)N1CCCCN(C(=O)c1cc([N+](=O)[O-])ccc1Cl)c1ccc(Cl)cc1	MITF inh 68 | MITF confirm inactive | AlphaScreen intf2 inactive
CCCn1c2ccccc2c2nnc(SCC(N)=O)nc21	none
Cn1c(SCC2CCCCO2)nnc1-c1ccccc1 (stereo unspecified)	none
Cc1c(C(=O)OCCOC(C)C)[nH]c2c1C(=O)CC(C)(C)C2	none
COc1ccc(N2CCOCC2)cc1Nc1cc(Nc2ccccn2)c(C(F)(F)F)cn1	none
COc1cc(CN2CCN(Cc3ccccc3[N+](=O)[O-])CC2)cc(OC)c1O	MITF inh 60 | MITF confirm inactive | AlphaScreen intf2 inactive
COc1cccc(CN2CCN(C3CCCC(C)C3)CC2)c1OC (stereo unspecified)	MITF inh 70 | MITF confirm inactive | AlphaScreen intf2 inactive
Cc1cc(NC(=O)NC(=O)c2ccc(Cl)cc2Cl)n[nH]1	none
CC(C)NC(=O)CSc1ncnc2c1cnn2-c1ccc(F)cc1	none

Screening data as filed in PubChem BioAssay.
